Screening results from PubChem.
Only some compounds are listed: those with a hit (about 8.3% of all), similar ones and a draw of the others.
Giardia FBPA inh: blocks Giardia fructose-bisphosphate aldolase activity | purified Giardia FBPA | A8B2U2 | Potency, µM (doses to about 59.6 µM), inactives show at the highest dose activity, negative = inhibition, usual class: inhibitors | AID 2451 | actives 0.71% (n = 290,000); further: potency means the concentration at half of the fitted maximal effect; nearly all actives have a fitted effect of over 55% in size
Target sequence (A8B2U2 whole entry, looked up): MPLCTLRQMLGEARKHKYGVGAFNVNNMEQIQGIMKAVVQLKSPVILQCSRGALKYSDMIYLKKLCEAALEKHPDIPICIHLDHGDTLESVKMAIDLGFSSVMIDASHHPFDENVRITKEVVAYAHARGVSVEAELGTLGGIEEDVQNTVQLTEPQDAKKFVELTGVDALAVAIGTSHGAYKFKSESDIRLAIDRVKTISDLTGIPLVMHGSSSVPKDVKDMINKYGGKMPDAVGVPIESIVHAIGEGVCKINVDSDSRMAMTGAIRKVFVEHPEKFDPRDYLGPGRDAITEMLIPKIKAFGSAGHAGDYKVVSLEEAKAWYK
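Giardia FBPA (40 nM reagent) was preincubated 10 min at RT with compound (up to 57.5 uM final), then substrate plus GAPDH/TPI/NAD/arsenate coupling system with diaphorase/resazurin was added; resorufin fluorescence (525/598 nm) was read after 20 min.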
Lassa entry inh: Lassa virus entry inhibition; Potency, µM (top dose mostly 37.9 µM), for inactives: at the highest dose activity change, negative = inhibition, hits mostly inhibitors; actives 1.2% (n = 300,000); Lassa virus pseudotype entry inhibition, cell reporter; calls by dose curve; tested in HEK293 cells; further: potency means the concentration at half of the fitted maximal effect; nearly all actives have a fitted effect of over 50% in size
Marburg entry inh: inhibitors of Marburg virus binding or cell entry; Potency, µM (doses to about 37.8 µM), for inactives: top-dose activity change, negative = inhibition, usual class: inhibitors; AID 540276; Marburg virus pseudotyped entry inhibition, cell reporter; actives 1.8% (n = 300,000); calls by dose curve; tested in HEK293 cells; further: potency means the concentration at half of the fitted maximal effect
HCMV inh: blocks human cytomegalovirus replication; HFF cells, HCMV-luciferase reporter, 72 h; stronger effect = lower value; activity change, negative = inhibition, % at 57.5 µM; actives 4.5% (n = 410,000); AID 1259415; in the data active means activity change below about -60%; inconclusive means no clear call, values can overlap the other calls; inactive means above about -39%
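Luciferase read-out from HCMV-luciferase-infected HFFs (MOI 1 PFU/cell) 72 h post infection at 37C; compounds added after 16 h cell attachment; activity normalized between buffer-only basal and Salinomycin (10uM) inhibitor controls.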
FMDV antiviral: antivirals against foot and mouth disease virus; FMDV antiviral cell-based qHTS; Potency, µM (doses to about 57.9 µM), without a hit: top-dose activity change, negative = inhibition, most hits filed as inhibitors; actives 1.2% (n = 410,000); calls by dose curve; tested in HEK293T cells; further: read-out not given here; potency means the concentration at half of the fitted maximal effect; nearly all actives have a fitted effect of over 45% in size
HCV inhibitor: inhibitors of hepatitis C virus infection. Huh7.5.1 HCVcc-Cre infection, luciferase reporter, 44 h. Potency, µM (series often up to 41.8 µM), for inactives: at the top dose activity change, negative = inhibition, hits mostly inhibitors. actives 3.4% (n = 340,000); further: potency means the concentration at half of the fitted maximal effect
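Whole-lifecycle infectious HCVcc-Cre system; cells 1,000/well, compound then virus (~0.5 moi) added 4 h after plating, 44 h culture. Luciferase read 15 sec following 15 min substrate incubation, room temp.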
* marks the source's active call; other numbers are inactive results; ? = inconclusive; . = not tested or not shown; ! = not confirmed by another sample; [ ] = another dose, or the depositor's remark. Unless noted, the call rests on the fitted dose curve; in most records, active means well fitted curve in the direction sought with a large enough effect; inconclusive means small, poorly fitted or top-dose-only effect, or another doubt; inactive means no such curve, though single readings can be large; an effect the other way counts as inactive or inconclusive. On the % scale 0 is the no-effect control and ±100 the full control effect.

SMILES	Giardia FBPA inh	Lassa entry inh	Marburg entry inh	HCMV inh	FMDV antiviral	HCV inhibitor
COc1ccc(NC(=O)Cn2cc(C(=O)C3CCCCC3)c3ccccc32)cc1	.	0.7%[46.1 µM]	1.8%[46.1 µM]	13.5	-11.3%	.
O=C(Cc1ccccn1)N1CC(=O)N2[C@H](C1)[C@@H](c1ccc(Br)cc1)[C@@H]2CO	.	.	.	63.1	.	.
Nc1ncnc(Sc2ccccc2)c1[N+](=O)[O-]	9.9%	5.3%	1.4%	-20.2	-6.3%	?
Cc1c(C=Nc2ccc(S(=O)(=O)N(C)C)cc2)c(O)[nH]c(=O)c1C#N	.	9.1%	-26.2%	-20.1	-9.6%	-12.9%
O=C(Cc1cccc(NC(=O)C2CCCN(C(=O)CCc3ccccc3)C2)c1)Nc1cccc(C(=O)N2CCOCC2)c1 (centres undefined)	.	.	.	-2.7	-15.2%	?
Oc1cccc(C(Nc2ccccn2)c2ccc3cccnc3c2O)c1Cl (centres undefined)	.	?	?	-82.3*	-24.4%	.
Cc1ccc(S(=O)(=O)N2CCCN(c3nc4cc(C)ccc4cc3C#N)CC2)cc1	-3.8%	-19.0%	?	-39.6	.	22.4µM*
CCN(CC)c1ccc(C2Nc3cccc4cccc(c34)N2)cc1	-24.6%	4.2%[46.1 µM]	3.6%[46.1 µM]	11.4	12.5%	-2.8%
OC(CN1CCOCC1)CN1CCOCC1	3.5%	2.7%	-0.4%	-64.6*	-3.9%	1.9%
CC(=O)N(CCN(C(C)=O)c1ccccc1)c1ccccc1	1.8%	-4.5%	?	3.4	-3.3%	6.7%
COC(=O)C1=C2C=C(C)CC(C)N2C(=O)NC1c1ccccc1 (centres undefined)	.	.	30.1%[14.2 µM]	.	.	.
Cc1cccc(CN2CCc3c([nH]c4ccccc34)C2)c1	?	?	?	-10.5	-12.7%	-26.7%
CCC(C)N(CCNC(=O)c1ccc2c(c1)NC(=O)c1ccccc1S2)C1CCCCC1 (centres undefined)	-6.2%	3.16µM*	?	0.0	-19.1%	22.4µM*
CCN(CC)C(=O)c1ccc2c(=O)n(Cc3ccc4c(c3)OCO4)c(=S)[nH]c2c1	0.5%	.	.	-24.9	1.8%	-12.6%
Cc1ccc(S(=O)(=O)N/N=C\c2cc([N+](=O)[O-])ccc2Cl)cc1	-6.8%	?	?	-89.9*	.	12.5%
Cc1ccc(C)c(N2CCN(C(=O)CCS(=O)(=O)c3ccc4c(c3)NC(=O)CO4)CC2)c1	5.1%	.	.	-73.2*	-49.2%	?
CC(C)(C)C(=O)OCc1cc(=O)n2nc(C3CCCCC3)sc2n1	.	16.6%[46.1 µM]	.	8.8	36.0%	.
Cc1ccc(-c2nnc3n2N=C(c2ccccc2)CS3)cc1	4.1%	-4.3%	20.5%	0.7	-1.8%	-3.6%
O=C(ONC1=NCCCCC1)c1ccc(Cl)cc1	-2.5%	?	?	31.1	?	2.51µM*
O=C(Nc1cccc(C(=O)N2CCCC2)c1)C1CCC1	.	.	.	-21.7	-6.2%	0.562µM*
COCCN=C1NN=C(c2ccc(NC(C)=O)cc2)CS1	-4.8%	.	-16.6%[46.1 µM]	-66.8*	50.6%	27.6%
NC(=S)NNC(=O)Nc1cccc(Cl)c1	-0.3%	0.2%	?	13.2	-23.2%	20.7%
O=C(CSc1ccc(Cl)cc1)Nc1ccc(N2CCN(C(=O)c3ccco3)CC2)cc1	-1.4%	-22.1%	?	1.9	20µM*	2.4%
CC1=Nc2cc(C(=O)N3CCCC3)ccc2Sc2c(C)ccc(C)c21	-1.0%	.	.	-99.6*	0.0%	1.5%
CCn1c(C(=O)NCc2ccccc2Br)cc2oc3ccccc3c21	.	.	?	-70.7*	-1.2%	.
SMILES	Giardia FBPA inh	Lassa entry inh	Marburg entry inh	HCMV inh	FMDV antiviral	HCV inhibitor
COc1ccc(N2CCN(C(=O)c3cccnc3SCc3cccc(Br)c3)CC2)cc1	-5.5%	12.6µM*	?	9.3	?	?
C[C@H](CCC(=O)NCC(=O)O)C1CC[C@H]2[C@H]3C(C[C@H](O)[C@]12C)[C@@]1(C)CC[C@@H](O)C[C@H]1C[C@H]3O (some centres undefined)	.	.	.	.	-4.3%	.
O=C(O)c1ccc(N=Nc2c(O)ccc3ncccc23)cc1	?	.	.	?	5.62µM*	-19.3%
COc1ccc(Cl)cc1N1C(=O)/C(=C/c2sccc2C)N=C1SCC(=O)NC1CC1	.	?	10µM*	51.7	-11.3%	?
CCOC(=O)c1cc(-c2ccc(OC)c(S(=O)(=O)NC3CCCCC3)c2)on1	.	29.2%[46.1 µM]	.	-69.5*	69.4%	.
Cc1nnc(SCC(=O)c2c(N)n(Cc3ccccc3)c(=O)n(C)c2=O)n1C	4.9%	-9.3%[46.1 µM]	2.2%[46.1 µM]	-33.1	-7.9%	12.7%
CCCCOc1c(Cl)cc(C(=O)N(Cc2ccc(C)o2)C2CCS(=O)(=O)C2)cc1Cl (centres undefined)	.	-1.7%[46.1 µM]	?	-109.6*	?	.
Cc1ccc(C)c(CN2CCC(CNC(=O)Nc3ccc(Br)cc3F)CC2)c1	11.3%	?	4.47µM*	-78.5*!	?	?
CCOc1ccc(N=Nc2cc(C(C)C)ccc2O)cc1	2.1%	-10.4%	16.5%	-36.8	2.5%	-14.2%
CCN(CC)S(=O)(=O)c1cccc(C(=O)/C=C2/N(C)c3ccccc3C2(C)C)c1	-15.9%	?	?	?	?	10µM*
Cc1cccc(CN2C(=O)N(c3ccc(C(C)C)cc3)S(=O)(=O)c3ccccc32)c1	.	?	.	-68.9*	-5.2%	.
Cc1ccc(C(=O)C2CCN(C(=O)c3ccc(C)cc3)CC2)cc1	9.1%	.	.	.	-45.3%	?
Cc1ccc(-c2nn(Cc3ccccc3)cc2C(=O)N2CCN(c3ccccn3)CC2)cc1	.	.	.	6.6	48.1%	-14.5%
Cc1cccc(NC(=O)c2oc3ccc(S(=O)(=O)N4CCOCC4)cc3c2C)c1C	-0.5%	?	?	-24.3	?	10µM*
CCOC(=O)CCN1C(=O)[C@H]2[C@H]3[C@H](O)[C@H](O)C/C(=N/NC(=O)OCc4ccccc4)[C@@H]3CC[C@@H]2C1=O	0.4%[12.9 µM]	.	29.4%[14.2 µM]	.	.	.
C=C(C)CNC(=S)N/N=C(\C)c1ccc(OC)cc1	-10.2%	?	?	-69.9*	-19.9%	?
COc1ccc(-c2nc3cnc(Nc4cccc(OC)c4)nc3n(C[C@H]3CCCO3)c2=O)cc1	-14.1%	.	.	.	-1.5%	.
O=C(c1ccc2nc[nH]c2c1)N1CCN(c2ncc(C(F)(F)F)cc2Cl)CC1	5.2%	-23.9%	-29.0%	-70.0*	?	?
O=C(OCc1ccc(Br)cc1)c1cc([N+](=O)[O-])ccc1N1CCOCC1	.	.	.	-30.3	0.0%	.
CC1CC(C)CN(CCCNC(=O)CCC(=O)N2CCOc3ccccc32)C1 (centres undefined)	3.5%	.	.	-64.6*	-12.8%	2.3%
Cc1ccc(C(=O)N2CCC(C(=O)c3c(C)cc(C)cc3C)CC2)cc1	-0.4%	.	.	.	?	11.2µM*
CC1CCN(CC(O)COCCOc2ccc(Br)cc2)CC1 (centres undefined)	-9.2%	14.5%	7.5%	?	18.1%	?
